Compound activity from PubChem BioAssay.
D1 allo mod – D1 CRE-luciferase signal change, two-sided – cell-based, HEK293 D1, dopamine EC30, D1 allosteric modulator project, primary screen | D(1A) dopamine receptor (Homo sapiens), P21728 | dopamine EC30 potentiation; actives deviate in either direction | B-score at 10 µM | hit rate 5.9% among 58,000 | AID 641, 2007;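 active means luminescence count or its row- and column-corrected plate score outside the 99.7% band of the plate's sample wells, on either side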
PLAP act – PLAP enzyme activators, biochemical, luminescence, HTS | purified PLAP enzyme, luminescent substrate read-out; stronger effect = higher value | activation fold at 20 µM | hit rate 1.2% among 96,000 | Alkaline phosphatase, placental type (Homo sapiens), P05187; in the data active means activation fold above about 2
Target sequence (P05187 whole entry, looked up): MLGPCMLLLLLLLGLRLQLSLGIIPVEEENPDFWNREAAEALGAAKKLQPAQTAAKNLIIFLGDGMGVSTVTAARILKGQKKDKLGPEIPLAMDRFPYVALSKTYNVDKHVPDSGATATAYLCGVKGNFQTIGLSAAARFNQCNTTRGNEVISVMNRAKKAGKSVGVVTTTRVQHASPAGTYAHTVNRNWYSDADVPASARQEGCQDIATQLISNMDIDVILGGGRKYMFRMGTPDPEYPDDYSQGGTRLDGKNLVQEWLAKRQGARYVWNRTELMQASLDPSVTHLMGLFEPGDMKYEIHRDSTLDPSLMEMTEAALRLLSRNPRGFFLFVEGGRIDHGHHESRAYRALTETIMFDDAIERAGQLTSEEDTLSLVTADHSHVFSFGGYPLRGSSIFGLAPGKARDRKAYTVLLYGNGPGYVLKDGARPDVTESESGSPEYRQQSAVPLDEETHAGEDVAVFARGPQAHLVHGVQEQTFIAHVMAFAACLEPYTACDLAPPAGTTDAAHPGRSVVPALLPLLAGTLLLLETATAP
DAT uptake mod – changed hDAT dopamine uptake under cocaine IC80, either direction, primary screen, cocaine antagonist project, cell-based, LLC-PK1 hDAT, [14C]-dopamine uptake, MLSMR | Sodium-dependent dopamine transporter (Homo sapiens), Q01959 | LLC-PK1 hDAT cells, [14C]-dopamine uptake with cocaine IC80; actives deviate in either direction | B-score at 10 µM | hit rate 1.3% among 110,000 | AID 449768, 2010;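 active means Z score or B-score, a plate-position-corrected score, falls beyond the plate's 99.7% confidence bounds, in either direction; inactive means both scores lie inside the 99.7% bounds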
PostGolgi ctrl – growth inhibition of yeast control strain, primary screen, counter-screen for post-Golgi transport modulator project. efflux-deficient yeast background strain, growth absorbance A615, 16 h. AID 738, 2007. inhibition, % at 10 µM. hit rate 5% among 98,000
PostGolgi yeast – phenotypic screen on post-Golgi transport, primary screen | post-Golgi transport phenotypic cell assay | inhibition, % at 10 µM | hit rate 0.9% among 98,000 | AID 739, 2007;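 further: yeast cells grown in 1536-well plates; yeast grown about 18 h at 30C before absorbance read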
Cav3 T inh – Cav3.2 calcium influx blockers – cell-based, Fluo-4 calcium fluorescence, FDSS, MLSMR library, primary screen; Voltage-dependent T-type calcium channel subunit alpha-1H (Homo sapiens), O95180; Cav3.2-expressing cells; stronger effect = lower value; B-score at 10 µM; hit rate 4% among 100,000;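 active means single-dose well whose peak fluorescence ratio is a statistical outlier from its plate by either plate-standardised score or position-corrected B-score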
Of the large screens only hits and unclear results are named; the others gave an inactive call; ! = a repeat was not active. Most compounds without a hit are left out; they make up all but 12% or so of the library. Unless noted, no stated cut-off is given here; in the data, active means inhibition above about 30%; inactive means the rest.

CCc1nc(N)c(C#N)c(-c2ccc(F)cc2)c1C	none (no result: D1 allo mod)
Cc1ccc(C)c(N2CCN(C(=O)c3ccc(Cn4c(=O)[nH]c5ccccc5c4=O)cc3)CC2)c1	Cav3 T inh -5.93
CC(C)Cc1nc2oc3c(NCc4cccnc4)ncnc3c2c2c1CCC2	D1 allo mod 4.8
COC(=O)Cn1cnc2c1c(=O)n(C)c(=O)n2C	none (no result: D1 allo mod, PLAP act, PostGolgi ctrl, PostGolgi yeast)
Cc1cccc(N2CCN(C(=O)c3cc4c(=O)n(C)c5ccccc5c4n3C)CC2)c1C	PostGolgi ctrl 40
CC(Sc1n[nH]c(N)n1)C(=O)C12CC3CC(CC(C3)C1)C2 (stereo not drawn)	PLAP act 2 (no result: D1 allo mod)
Cc1nc2cccc(C)n2c(=O)c1Cl	none (no result: D1 allo mod)
CC(CCc1ccco1)NC(=O)CSc1cc(=O)n(C)c2ccccc12 (stereo not drawn)	none
CCOC(=O)CN1C(=O)N[C@@H](c2cccc(F)c2)C(C(=O)OC)=C1C	none (no result: D1 allo mod, PLAP act, PostGolgi ctrl, PostGolgi yeast)
Cc1ccc(-c2nc3cc(N)ccc3o2)cc1	D1 allo mod -3.72 (no result: Cav3 T inh)
O=C(NNC(=O)c1ccccc1[N+](=O)[O-])c1cnccn1	none (no result: D1 allo mod, PLAP act)
c1ccc(COn2nnc3ccccc32)c(COn2nnc3ccccc32)c1	Cav3 T inh -4.8
CN1CCN(CCCN2c3ccccc3Sc3ccc(Cl)cc32)CC1	Cav3 T inh -5.1! (no result: PLAP act, PostGolgi ctrl, PostGolgi yeast)
O=C(CSc1ccc2ccccc2n1)N1CCC(c2noc3ccc(F)cc23)CC1	Cav3 T inh -6.5 (no result: D1 allo mod, PLAP act, PostGolgi ctrl, PostGolgi yeast)
Cc1cc(S(=O)(=O)Nc2ccc3ccccc3c2)c(C)s1	PostGolgi ctrl 78 (no result: D1 allo mod)
CCOC(=O)C1CCCN(C(=O)c2cc3c(C)nc4ccccc4c3o2)C1 (stereo not drawn)	none
Cc1ccc(-c2cc(-c3ccccc3Cl)[nH]n2)c(O)c1	PostGolgi ctrl 37.6
CCOc1cc(S(=O)(=O)NC2CCCCCC2)ccc1F	PostGolgi ctrl 40.0
O=C(c1ccc(Cl)cc1)c1oc2ccccc2c1CS(=O)(=O)c1ccccc1	PostGolgi ctrl 31 (no result: D1 allo mod)
Cc1ccc(Cn2c(NCCCn3ccnc3)nc3c2c(=O)n(C)c(=O)n3C)cc1	none
COc1ccnc(Oc2ccc(F)cc2)c1C(=O)N/C=N/OCc1ccc(F)cc1Cl	PostGolgi ctrl 38 (no result: D1 allo mod)
COc1ccc(CCN2C(=O)c3ccncc3C2=O)cc1OC	none (no result: D1 allo mod)
CCCCCCOC(=O)Cc1c(C)nc(-c2ccccc2)[nH]c1=O	PostGolgi ctrl 34 (no result: D1 allo mod)
CC1C/C(=N\NC(=S)NC(C)C)CC(C)(C)C1 (stereo not drawn)	none (no result: D1 allo mod)
Cc1cc(=O)n2c(C)n[nH]c2n1	none
Cc1ccc(-c2nc3ccccn3c2NCc2ccc3c(c2)OCO3)cc1	Cav3 T inh -4.4 (no result: D1 allo mod)
Cc1cccn2cc(CNS(=O)(=O)c3cccc(F)c3)nc12	PLAP act 2.3 (no result: D1 allo mod)
COc1ccc(C)cc1NC(=O)Nn1cnnc1	none (no result: D1 allo mod)
CCOC(=O)C1CCCN(C(=O)CSc2nccn2C)C1 (stereo not drawn)	DAT uptake mod -3 (no result: D1 allo mod)
CC(C)(C)c1ccc(OCCON2C(=O)CCC2=O)c(Cl)c1	PostGolgi ctrl 33 (no result: D1 allo mod)
Cc1ccc(-c2nc3ccccc3[nH]2)cc1NC(=S)NC(=O)c1ccccc1Br	PostGolgi ctrl 37 (no result: D1 allo mod)
N#Cc1sc(=O)[nH]c1Cl	none (no result: D1 allo mod, PLAP act, PostGolgi ctrl, PostGolgi yeast)
O=C1NCCCC1C(=O)N1CCN(C(=O)C2CCCNC2=O)CC1 (stereo not drawn)	none (no result: DAT uptake mod, PostGolgi ctrl, PostGolgi yeast, Cav3 T inh)
Oc1c(Br)cc(C2N=C(c3ccccc3Cl)NO2)cc1Br (stereo not drawn)	none (no result: D1 allo mod)
O=C(c1cc2ccccc2oc1=O)N(Cc1ccco1)CC1CCCO1 (stereo not drawn)	none
Cc1ccc2[nH]c(=O)c(CN(CCCN3CCOCC3)C(=O)Nc3cccc(Cl)c3)cc2c1	none (no result: PLAP act, DAT uptake mod, PostGolgi ctrl, PostGolgi yeast, Cav3 T inh)
CCCOc1cc(C)c(S(=O)(=O)NCCOC)cc1C	none (no result: D1 allo mod)
CCC(=O)c1cc(F)c(N2CCN(S(=O)(=O)c3ccc(C)cc3)CC2)cc1C	PostGolgi ctrl 35
COC(=O)c1cccc(C23CC4(C2)[C@H](CN(Cc2ccc(C(F)(F)F)cc2)[C@@H]4c2ccccc2)C3c2ccc(C(F)(F)F)cc2)c1 (stereo partly drawn)	none (no result: D1 allo mod, PLAP act, PostGolgi ctrl, PostGolgi yeast)
C=C(C)C(=O)Nc1cccc(C2=NOC3(C2)C[C@@H](C(N)=O)N(C(=O)CC(c2ccccc2)c2ccccc2)C3)c1 (stereo partly drawn)	none (no result: D1 allo mod, PLAP act, PostGolgi ctrl, PostGolgi yeast)
Cn1nc(-c2ccccc2)c2nc3ccccc3nc21	none
Cc1csc(=O)n1CCC(=O)O	none
COCCn1c(C)cc(C(=O)COC(=O)c2n[nH]c3ccccc23)c1C	D1 allo mod -8.37
COC(=O)c1ccccc1NC(=O)c1cc2ncc(Br)cn2n1	DAT uptake mod -2.3 (no result: Cav3 T inh)
CC1CN(c2nc3c(c(=O)n(C)c(=O)n3C)n2Cc2c(F)cccc2Cl)CC(C)O1 (stereo not drawn)	none
COc1ccc2c(c1OC)C(=O)N(c1cccc(C(F)(F)F)c1)C2	D1 allo mod -2.7
CCCCn1nnnc1NCc1ccc(C)s1	none (no result: D1 allo mod, PLAP act, PostGolgi ctrl, PostGolgi yeast)
CCCCC1(O)CC(C(F)(F)F)=NN1C(=O)COc1ccccc1 (stereo not drawn)	none (no result: D1 allo mod, PLAP act, PostGolgi ctrl, PostGolgi yeast)
Clc1ccc(CSc2cc3c(nn2)-c2ccccc2CC3)cc1Cl	Cav3 T inh -5.3 (no result: D1 allo mod)
Cc1ccc(N2C(=O)CC(Sc3ncn[nH]3)C2=O)cc1C (stereo not drawn)	DAT uptake mod -3.1 (no result: D1 allo mod)
O=C(C1=C[C@@H](c2csc3ccccc23)C[C@@H](OCCCCO)O1)N1CCN(Cc2ccc3c(c2)OCO3)CC1	none (no result: D1 allo mod, PLAP act, PostGolgi ctrl, PostGolgi yeast)
COc1ccc(OC)c(S(=O)(=O)NCc2cn3cccc(C)c3n2)c1	none (no result: PLAP act, PostGolgi ctrl, PostGolgi yeast)
N#CC1=C(S)N=C(N)C(c2nc(-c3ccccc3)cs2)C12CCCC2 (stereo not drawn)	PLAP act 2.5 (no result: D1 allo mod)
OCCN1CCN(c2ncnc3ccc(Br)cc23)CC1	none (no result: Cav3 T inh)
NS(=O)(=O)c1cccnc1Nc1c(Cl)cccc1Cl	PostGolgi ctrl 31.9 (no result: D1 allo mod)
COc1ccc(C2=Nn3c(nnc3-c3ccco3)SC2)cc1OC	none (no result: D1 allo mod)
Nc1c(C(=O)c2ccccc2)oc2ccccc12	none (no result: D1 allo mod)
O=C(NC(=O)c1cccc(OC(F)(F)C(F)F)c1)OC1CCS(=O)(=O)C1 (stereo not drawn)	none
C1=C(c2ccccc2)CCN(c2ncnc3nc[nH]c23)C1	PLAP act 2 (no result: D1 allo mod, Cav3 T inh)
NC(=O)CSc1nc2ccccc2n1Cc1ccccc1F	none
CC1=C(C(=O)Nc2ccccc2F)C(c2ccsc2)C2=C(CC(c3ccccc3)CC2=O)N1 (stereo not drawn)	Cav3 T inh -6.5 (no result: D1 allo mod)
CCS(=O)(=O)N1Cc2ccccc2CC1C(=O)Nc1nc2ccccc2[nH]1 (stereo not drawn)	PLAP act 2.4
